Measurements from PubChem BioAssay AID1209 (Sanford-Burnham Center for Chemical Genomics, 2008).
The campaign covered roughly 190,000 compounds. About 810 (0.43%) were called active. Cut-off read from the data, not from the text of the source: active = inhibition above about 50%; inactive = the rest. The full list was thinned out, with actives kept by preference.

What follows are compounds tested against Mannose-6-phosphate isomerase (Homo sapiens) (UniProt P34949) (assay: inhibitors of human PMI, primary screen, biochemical, fluorescence intensity, coupled assay (AID 1209;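 note: plate controls were DMSO vehicle for no effect and wells lacking substrate for full effect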)). Details: purified PMI enzyme, at 20 µM, hits give high values.
Mannose-6-phosphate isomerase (Homo sapiens), sequence (P34949 whole entry, looked up): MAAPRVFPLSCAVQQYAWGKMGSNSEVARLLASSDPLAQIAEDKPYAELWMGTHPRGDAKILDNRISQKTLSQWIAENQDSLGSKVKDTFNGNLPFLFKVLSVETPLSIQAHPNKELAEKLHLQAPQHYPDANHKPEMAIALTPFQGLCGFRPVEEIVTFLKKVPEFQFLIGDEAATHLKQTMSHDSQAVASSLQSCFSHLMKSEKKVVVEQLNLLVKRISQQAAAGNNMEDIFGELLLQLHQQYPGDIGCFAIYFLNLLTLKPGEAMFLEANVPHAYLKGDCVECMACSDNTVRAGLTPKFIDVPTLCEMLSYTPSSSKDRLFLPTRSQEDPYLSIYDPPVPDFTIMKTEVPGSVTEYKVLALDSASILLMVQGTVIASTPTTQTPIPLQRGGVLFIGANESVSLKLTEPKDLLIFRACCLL

Compound | inhibition
CN1C(=O)SC(Nc2ccc(F)cc2)C1=O (stereo not drawn) | 3.1% (inactive)
Nc1nncn1C(=O)CCCN1C(=O)c2ccccc2C1=O | 5.4% (inactive)
COc1cc(N)c(Cl)cc1Cl | -7.9% (inactive)
COc1ccc2c(=O)c(-c3ccccc3)coc2c1 | 52.5% (active)
Cc1cc2cc(C=C(C#N)C#N)c(Cl)nc2cc1C | 20.3% (inactive)
Cc1cc(NCCCN2CCOCC2)n2nc(C)c(-c3ccccc3)c2n1 | -1.9% (inactive)
COc1ccc(OC)c(C2CC(=O)N3CN(c4cccc(Cl)c4)CSC3=C2C#N)c1 (stereo not drawn) | 16.5% (inactive)
COc1cccc(N2C(=O)/C(=C\c3cccs3)NC2=S)c1 | -20.3% (inactive)
CC(C)C(=O)Nc1ccccc1C(=O)OCC(=O)c1ccc2c(c1)OCCO2 | 12.7% (inactive)
CCOC(=O)c1sc(NC(=O)c2ccc(Br)o2)cc1C | 11.7% (inactive)
COc1ccc(N(C)C(=O)Nc2ccc3nsnc3c2)cc1 | 58.7% (active)
Cc1ccc(CCNc2ccccc2C)cn1 | -6.3% (inactive)
CN(CCO)c1cc(N2CCCCC2)c2nonc2c1[N+](=O)[O-] | -0.9% (inactive)
COc1ccc(C(=O)C2CCCN(C(=O)c3cccs3)C2)cc1F (stereo not drawn) | -2.9% (inactive)
CCOC(=O)N1CCN(CC(=O)Nc2cc(OCC)ccc2OCC)CC1 | 7% (inactive)
O=[N+]([O-])c1cc2oc3c(c2c(C=NCc2ccccc2)c1O)CCCC3 | 6.3% (inactive)
CCOc1ccc(S(=O)(=O)NCc2ccccc2)cc1C(N)=O | 8.4% (inactive)
CC1(C)C(=O)OC(c2cccn2-c2ccc([N+](=O)[O-])cc2)C2(CCCCC2)C1=O (stereo not drawn) | 6.1% (inactive)
COc1ccc(OC)c(N=C2C(=O)Nc3ccccc32)c1 | 16.4% (inactive)
Clc1ss/c(=N\c2ccccn2)c1Cl | -30.7% (inactive)
Cc1cc(C)c2sc(N(CCCN(C)C)C(=O)COc3ccc(Cl)cc3)nc2c1 | 50.2% (active)
COc1cc(C(=S)N2CCCC2)cc(OC)c1O | 17.5% (inactive)
CC1CCc2c(sc(NC(=O)COC(=O)C3CCCO3)c2C#N)C1 (stereo not drawn) | -3.7% (inactive)
COc1cccc(C(c2sc3nc(C)nn3c2O)N2CCC3(CC2)OCCO3)c1 (stereo not drawn) | 5.1% (inactive)
COc1cc(C(=O)NNC(=S)Nc2ccc(S(N)(=O)=O)cc2)cc(OC)c1OC | 56.6% (active)
Cc1oc2cc(O)ccc2c(=O)c1Oc1ccccc1 | 9.2% (inactive)

Compound | inhibition
COc1cc2cc(CN(CCc3cccc(C)c3)C(=S)NCCCN3CCOCC3)c(=O)[nH]c2cc1OC | 10.1% (inactive)
CCOC(=O)c1cc2n(c1/N=C/N(C)C)-c1ccccc1C2=O | 55.7% (active)
CCc1ccc(NC(=S)Nc2ccc(S(=O)(=O)Nc3ncccn3)cc2)cc1 | -1.7% (inactive)
CCc1c(C(C)S(=O)(=O)c2ccccc2)[nH]c(=O)n1CC (stereo not drawn) | -38% (inactive)
Cc1nc2sc(C(c3cccc(F)c3)N3CC(C)OC(C)C3)c(O)n2n1 (stereo not drawn) | -12.7% (inactive)
Cc1ncc2c(c1OC(=O)c1ccc([N+](=O)[O-])cc1)COC(C)(C)OC2 | -1.9% (inactive)
COc1ccc(C2CC(=O)N3CN(c4ccccc4F)CSC3=C2C#N)cc1OC (stereo not drawn) | 34.9% (inactive)
Cc1ccccc1NC(=S)NC1CC2CCC(C1)N2Cc1ccco1 (stereo not drawn) | -0.8% (inactive)
COc1ccc2c(C)c(Cl)c(=O)oc2c1 | 3.5% (inactive)
O=c1cc(-c2ccccc2Cl)oc2cccc(O)c12 | -9.9% (inactive)
O=C(Nc1cc(S(=O)(=O)N2CCOCC2)ccc1N1CCCCC1)c1cc(-c2ccccn2)nc2ccccc12 | 52.8% (active)
Cc1ccc(S(=O)(=O)N2CCN(C(=O)/C=C/c3ccco3)CC2)cc1 | 26% (inactive)
CC1CCc2c(sc(NC(=O)Cn3nc(C(F)(F)F)c4c3CCCCC4)c2C#N)C1 (stereo not drawn) | -0.9% (inactive)
COc1cccc(C=Nc2cc(C)on2)c1O | 13.5% (inactive)
Cc1noc(C(=O)Nc2c(C)n(C)n(-c3ccccc3)c2=O)c1Cl | -5.9% (inactive)
COc1ccc2nc(N=Nc3ccc(N(C)C)cc3)sc2c1 | -5.8% (inactive)
CCOC(=O)c1c(N)sn(-c2ccccc2C)c1=S | 61.3% (active)
Cc1cc(C)nc(-n2nc(C)cc2NC(=O)c2cccc(S(=O)(=O)N3CCCCC3)c2)n1 | 15.9% (inactive)
Cn1c(Cc2ccccc2)nnc1SCC(=O)Nc1cccc(S(=O)(=O)NC2=NCCCCC2)c1 | 5% (inactive)
C#CCOCCOCCOCCNc1nc(N2CCOCC2)nc(N2CCN(C(=O)[C@H](C)n3cc(CCCN=C(N)N)nn3)CC2)n1 | -9.8% (inactive)
Brc1ccccc1-c1nnc2sc(-c3ccc4c(c3)OCCO4)nn12 | 22.5% (inactive)
CCOC(=O)c1ccc(NC(=O)CSCC(=O)OCC(=O)c2ccccc2)cc1 | 19.6% (inactive)
CC(=O)Nc1ccccc1C(=O)C(=O)Nc1ccc(C)c(F)c1 | 19.9% (inactive)
CN(C)c1ncccc1-c1nc2ccccc2s1 | -2.6% (inactive)
CCN(CC)S(=O)(=O)c1ccc(OC)c(NC(=O)Cc2cccs2)c1 | -11.3% (inactive)
CC(NC(=O)COC(=O)c1ccco1)c1ccccc1 (stereo not drawn) | 6.4% (inactive)

Compound | inhibition
COc1ccc(CNC(=O)C(c2ccco2)N(C(=O)CNS(=O)(=O)c2ccccc2)c2ccccc2C)cc1 (stereo not drawn) | 14% (inactive)
O=C1CC(Sc2ncn[nH]2)C(=O)N1c1ccccc1 (stereo not drawn) | 42.6% (inactive)
CCC(C)(C)n1nnnc1C(c1ccc(O)cc1)N1CCc2ccccc2C1 (stereo not drawn) | 12.2% (inactive)
CCOC(=O)c1sc(NC(=O)CSc2nc(C)cc(C(F)(F)F)n2)c(C#N)c1C | 26.6% (inactive)
CC1(C)Oc2cc(N)c([N+](=O)[O-])cc2O1 | 17.5% (inactive)
CC1CCN(c2ccc(NC(=O)Cc3ccccc3)cc2)CC1 | 13.5% (inactive)
c1cc(Nc2cccc3nccnc23)c2nccnc2c1 | 28.5% (inactive)
Nc1ccc(SCC(=O)Nc2cccc([N+](=O)[O-])c2)cc1 | -7.1% (inactive)
O=C(CN1CCCC1)Nc1cc(F)ccc1F | -1.6% (inactive)
CCOC(=O)c1sc(NC(=O)CSc2n[nH]c(-c3ccncc3)n2)c(C#N)c1C | -4.9% (inactive)
O=C(O)c1ccc2nc(-c3ccccc3)sc2c1 | -10.7% (inactive)
CC(C)NC(=O)COc1nncc2ccccc12 | 15.9% (inactive)
COc1ccc(NS(=O)(=O)c2ccc(N3CCCC3)c(NC(=S)Nc3ccc(SC(F)F)cc3)c2)cc1 | 59% (active)
NC(=O)c1ccc(C(=O)c2ccc([N+](=O)[O-])cc2)cc1 | -7.1% (inactive)
O=c1cc(O)c2sc(Nc3cccc(C(F)(F)F)c3)nc2[nH]1 | 52.4% (active)
Cc1ccccc1NC(=O)N1CCC(C(=O)c2ccc(F)cc2)CC1 | -0.8% (inactive)
C[C@]12CC[C@@H]3c4ccc(O)cc4CC[C@H]3[C@@H]1CC[C@@H]2O | -5.7% (inactive)
N#Cc1c(N2CCN(c3ccc(F)cc3)CC2)nc(N)c2c(N)nc3c(c12)CC(=O)N3C1CC1 | 56.9% (active)
O=C(CCc1ccccc1)Nc1ccc(N2CCOCC2)c(Cl)c1 | 11.3% (inactive)
COc1cc(/C=C/C(=O)CC(=O)/C=C/c2ccc(O)c(OC)c2)ccc1O | 5.3% (inactive)
CCOC(=O)c1sc(NC(=O)CSc2nc(C)cc(C)n2)c(C#N)c1C | 4.2% (inactive)
CCOC(=O)N1CCN(Cc2ccc(F)cc2F)CC1 | -1.3% (inactive)
CCN(CC)C(=O)C(=O)N/N=C/c1ccc(C(=O)O)cc1 | 15.8% (inactive)
CSc1cccc(NC(=O)/C=C/c2ccccc2)c1 | 10.8% (inactive)
CCOC(=O)c1sc(N)c(C(=O)Nc2ccccc2)c1C | 44.4% (inactive)
Cn1c(SCC(=O)N2CCc3ccccc32)nnc1-c1ccc(S(=O)(=O)N2CCCC2)cc1 | 18.8% (inactive)

Compound | inhibition
Nc1ccc(Cc2ccc(N)c(O)c2)cc1O | 5.5% (inactive)
CCOC(=O)CC1C(=O)NCCN1C(=O)c1cccc(C(F)(F)F)c1 (stereo not drawn) | -0.3% (inactive)
O=C(O)c1csc(Cc2ccccc2)n1 | -2.4% (inactive)
O=C1CCCN2N=C(SCC(=O)N3N=C(c4ccc(Br)cc4)CC3c3ccc(F)cc3)SC2=N1 (stereo not drawn) | 22.3% (inactive)
O=C(OCC(CO)OC(CO)n1ccc(=O)[nH]c1=O)c1ccccc1 (stereo not drawn) | 7.7% (inactive)
N/C(COc1ncn(-c2ccccc2)n1)=N\S(=O)(=O)c1ccc(Cl)cc1Cl | 9.1% (inactive)
CCOc1cccc(N2C(=O)CC(N(CCc3ccc(OC)c(OC)c3)C(=O)CC)C2=O)c1 (stereo not drawn) | 57% (active)
CCCCC(=O)Nc1sc(C(=O)N(CC)CC)c(C)c1C(=O)OC | 58.3% (active)
C=CCn1c(C)nc2ccccc2c1=O | 10% (inactive)
N#CCc1c(C#N)c(N)nc(N2CCCC(O)C2)c1C#N (stereo not drawn) | 10% (inactive)
CCCCCCc1nc2c(=O)[nH]c3ccccc3c2o1 | 6.6% (inactive)
c1ccc(CCc2nn3c(Cc4ccccc4)nnc3s2)cc1 | 38.2% (inactive)
COc1ccccc1NS(=O)(=O)c1cc(NC(=O)Nc2ccc(Cl)cc2Cl)ccc1N1CCCCC1 | 2% (inactive)
COc1cc(-c2nnc(SCc3cc(=O)oc4cc(O)c(O)cc34)o2)cc(OC)c1OC | 60.1% (active)
CN1/C(=N\O)c2cccc3cccc1c23 | 5.7% (inactive)
C=CCN=c1scc(C)n1/N=C/c1ccc(O)c(O)c1 | 49.2% (inactive)
CC(O)[C@@H](C(=O)N1CCNCC1)n1cc(CCCCN)nn1 (stereo partly drawn) | 4% (inactive)
CC(=O)Nc1ccc(S(=O)(=O)c2ccc(C)cc2)cc1 | 10.7% (inactive)
Cc1sc(NC(=S)Nc2ccc(F)cc2)c(C(N)=O)c1C | 51.8% (active)
CCOc1ccc(C(=O)Nc2ccc(N3CCCC3)cc2)cc1 | -29% (inactive)
Cc1nc2sc(C(c3cccs3)N3CCN(c4ccccc4)CC3)c(O)n2n1 (stereo not drawn) | 4.2% (inactive)
CC(OC(=O)/C=C/c1cccs1)C(=O)Nc1ccc(S(N)(=O)=O)cc1 (stereo not drawn) | -5.9% (inactive)
CCOC(=O)c1c(-c2ccncc2)csc1N | 23.6% (inactive)
O=C(O)c1cccc(C(=O)O)n1 | 58% (active)
Cc1ccc(NC(=S)Nc2ccc3nc(-c4ccccn4)c(-c4ccccn4)nc3c2)cc1C | 76.2% (active)
